From PubChem BioAssay (EPA / NIEHS) come the findings set out here.

In one assay the test system is IYD (gene 389434). Description: CCTE_GLTED_hIYD: CCTE's human Iodotyrosine Deiodinase (xIYD) Inhibition Assay, Great Lakes Toxicology and Ecology Division (GLTED) Lab (AID 2284317; active = hit-call score of the fitted dose curve at least 0.9, where 1 is the maximum;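 note: cell-free human IYD enzyme made in baculovirus insect cells; iodide freed from monoiodotyrosine measured by cerium arsenite color change at 420 nm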). The method in brief:
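In the IYD assay, iodide released from MIT by insect-cell-expressed human enzyme was quantified after 3 h via Sandell-Kolthoff rate at 420 nm, with plate-wise normalization to MNT and solvent controls.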

Assay [1] is described as follows: CCTE_Mundy_HCI_iCellGluta_NOG_NeuriteLength: CCTE's Neurite Outgrowth Assay in iCellGluta cells for Neurite Length, Mundy Lab (AID 2284318; active = hit-call score of the fitted dose curve at least 0.9, where 1 is the maximum). The method in brief:
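Automated high-content imaging of betaIII-tubulin (Alexa Fluor-488) and Hoechst-stained cells gave neurite length, normalized to the DMSO baseline.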

Assay [2] is described as follows: IUF_NPC2-5_cytotoxicity_72hr: Cytotoxicity Assessment at 72 hours in the Leibniz Research Institute for Environmental Medicine (IUF) Neural Progenitor Cell Migration and Differentiation Assay for Cytotoxicity (NPC2-5) (AID 2284306; active = hit-call score of the fitted dose curve at least 0.9, where 1 is the maximum;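 note: LDH release into supernatant measured by resorufin fluorescence marking membrane damage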). The method in brief: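 Membrane-integrity cytotoxicity at 72 h, read as LDH-driven resorufin fluorescence in supernatant. hNPC spheres from fetal cortex differentiate on coated plates in N2 medium, 37C, 5% CO2; seven serial compound concentrations plus solvent control (DMSO ≤0.1%).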

Assay [3] is described as follows: IUF_NPC2-5_cytotoxicity_120hr: Cytotoxicity Assessment at 120 hours in the Leibniz Research Institute for Environmental Medicine (IUF) Neural Progenitor Cell Migration and Differentiation Assay (NPC2-5) (AID 2284307; active = hit-call score of the fitted dose curve at least 0.9, where 1 is the maximum). The method in brief:
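Sphere plating starts differentiation and exposure together at day 0. Compound solution is half-replaced on day 3. At 120 h, medium supernatant is taken for an LDH membrane-integrity read based on resazurin reduction to resorufin fluorescence.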

A short description of assay [4]: IUF_NPC2-5_cell_number_120hr: Cell Number Assessment at 120 hours in the Leibniz Research Institute for Environmental Medicine (IUF) Neural Progenitor Cell Migration and Differentiation Assay (NPC2-5) (AID 2284308).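 Note: count of Hoechst-stained nuclei in migration zone around plated human neural progenitor spheres.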 The method in brief: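 hNPC spheres, one per well, PDL/laminin, N2 medium, 37C, 5% CO2. Dosing day 0 → half-medium change with fresh compound day 3 → fix 120 h. Readout: Hoechst+ nuclei count, migration area; 7 concentrations plus solvent control.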

Assay [5] in a line: IUF_NPC2-5_viability_120hr: Viability Assessment at 120 hours in the Leibniz Research Institute for Environmental Medicine (IUF) Neural Progenitor Cell Migration and Differentiation Assay (NPC2-5) (AID 2284312). The method in brief: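 Alamar blue resorufin fluorescence read after 5 days of differentiation, with compound present from day 0 and replenished at day 3. Primary hNPC spheres on laminin-coated plates, 37C; seven concentrations plus solvent control, fitted against DMSO.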

The nature of assay [6]: CCTE_Deisenroth_5AR_NBTE_donor: CCTE's 5alpha-reductase NanoBRET Target Engagement Assay […], Deisenroth Lab (AID 2284319). Particulars: actives raise or lower the signal. The method in brief: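 Donor NanoLuc luminescence at 460-20 nm is the read-out, serving artifact detection. Transiently expressed SRD5A2-NanoLuc in HEK293T; 5 h total chemical exposure, testosterone tracer added for the final 2 h; fitting bidirectional relative to DMSO baseline.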

Assay [7] is described as follows: CCTE_Deisenroth_5AR_NBTE_acceptor: CCTE's 5alpha-reductase NanoBRET Target Engagement Assay - Autofluorescence Screen, Deisenroth Lab (AID 2284321).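 Note: compound fluorescence in the acceptor channel under 460 nm excitation flags autofluorescence artifacts.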 Particulars: actives raise or lower the signal. The method in brief:
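Acceptor fluorescence intensity was read as an artifact-detection endpoint. Test chemicals at an assumed nominal 100 uM were excited at 460 nm across three independent runs. Activity was fitted bidirectionally against DMSO.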
(In BRET a luciferase serves as donor, and the signal depends on an acceptor being close.)

For a further assay, the system named is SRD5A2 (gene 6716). The assay is described as follows: CCTE_Deisenroth_5AR_NBTE_ratio: CCTE's 5alpha-reductase NanoBRET Target Engagement Assay - Ratio, Deisenroth Lab (AID 2284322). The settings on record: actives raise or lower the signal. The method in brief: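 HEK293T cells transiently expressing an SRD5A2-NanoLuc fusion (20 h post-transfection) were exposed to test chemical (10 nM - 29.9 uM, 8 points) for 3 h, then testosterone tracer for a further 2 h. Acceptor/donor BRET ratio was fitted bidirectionally against DMSO baseline.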

A short description of assay [8]: TAMU_PeakParms_SingleDonor1434_Asystole: Texas A&M University (TAMU) 1.5-hr Human Induced Pluripotent Stem Cell (iPSC)-derived Cardiomyocytes Calcium (Ca+2) Flux Assay for Cardiotoxicity: Asystole (quiescence of beating) (AID 2284328; active = hit-call score of the fitted dose curve at least 0.9, where 1 is the maximum). The method in brief: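 Average Ca2+-flux peak frequency (beats/s) was recorded in single-donor iPSC-derived cardiomyocytes after 90 min exposure (0.2–100 uM final, 0.5% DMSO). Asystole POD set as EC95 against DMSO, no preprocessing.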

Assay [9] can be described thus: IUF_NPC1_cytotoxicity_72hr: Cytotoxicity Assessment at 72 hours in the Leibniz Research Institute for Environmental Medicine (IUF) Neural Progenitor Cell Proliferation Assay (NPC1) (AID 2284332; active = hit-call score of the fitted dose curve at least 0.9, where 1 is the maximum;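 note: rising LDH signal means more cytotoxicity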). The method in brief: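 Cytotoxicity by LDH membrane-integrity assay on medium supernatants, fluorescence via resazurin reduction, after 3-day single exposure of primary hNPC spheres at 37C, pH 7.2-7.6 with growth factors. Fitted upward against baseline.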

Another assay relates to TTR (gene 7276). The assay is described as follows: CCTE_GLTED_hTTR_0.5uM: CCTE's human Transthyretin (hTTR) Inhibition Assay, with 0.5uM TTR, Great Lakes Toxicology and Ecology Division (GLTED) Lab (AID 2284320). The method in brief: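 Probe (ANSA) displacement from 0.5 uM human transthyretin was followed by fluorescence (ex 380, em 475) after a 2 h incubation with chemical. Activity was scored as signal loss and fitted positively relative to DMSO.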

Records with an inconclusive call do not appear. Calls of active or inactive are those of the source. Rule for the calls, unless noted: active = hit-call score of the fitted dose curve at least 0.9, where 1 is the maximum; inactive = score below 0.9.

A word on the AC50: it is the concentration at which the activity in the assay is half-maximal. With `O=C1C2(Cl)C3(Cl)C4(Cl)C(Cl)(Cl)C5(Cl)C3(Cl)C1(Cl)C5(Cl)C24Cl` (configuration not stated), the AC50 is 40.1 µM (active) with IYD (gene 389434) and 15 µM (active) in [1].

Turning to `CCOP(=S)(OCC)Oc1nc(Cl)c(Cl)cc1Cl`, the compound was called inactive in assay [2], in assay [3], in assay [4], in [5], in assay [6] and in [7]. Moreover, the result (in the assay with SRD5A2 (gene 6716); in [8]; in [9]) was inactive.

For `CCN1CCC2(CC1)COc1cc3c(cc12)N(C(=O)c1ccc(-c2ccc(-c4nnc(C)o4)cc2C)cc1)CC3`, the half-maximal activity concentration (AC50) was 2.7 µM (active) in assay [6], 2.17 µM (active) in assay [7] and 5.8 µM (active) with SRD5A2 (gene 6716).

With `CCCCCCCCc1ccc(O)cc1`, the AC50 in the assay on IYD (gene 389434) is 35.7 µM (active).

For the compound `O=C(O)C(F)(F)C(F)(F)C(F)(F)C(F)(F)C(F)(F)C(F)(F)F`, the call in assay [1] was inactive. Further, in the assay on TTR (gene 7276), the AC50 was 0.395 µM (active).

Consider `CCC(C)(C)c1ccc(O)c(C(C)(C)CC)c1`, for which, in the assay on IYD (gene 389434), the AC50 is 37 µM (active).

`C=C(C)C(=O)[O][Sn]([CH2]CCC)([CH2]CCC)[CH2]CCC`: the AC50 in assay [1] was 0.241 µM (active); in [6] it was 5.38 µM (active); in assay [7] it was 5.27 µM (active); in the assay with SRD5A2 (gene 6716), 4.42 µM (active).

For `O=C(OC1CCCCC1)c1ccccc1C(=O)OC1CCCCC1`, the outcome (in assay [6]; in assay [7]; with SRD5A2 (gene 6716)) was inactive.

Regarding `C[C@@H]1C[C@@H]([C@H](O)CC2CC(=O)NC(=O)C2)C(=O)[C@@H](C)C1`, the compound was called inactive in assay [6] and in [7]. The AC50 in the assay with SRD5A2 (gene 6716) is 0.0871 µM (active).

As to `O=C1C(Cl)=C(Cl)C(=O)c2ccccc21`, the AC50 is 55 µM (active) in the assay on IYD (gene 389434) and 50 µM (active) in [6]. The compound was classed as inactive (in [7]; in the assay with SRD5A2 (gene 6716)).

For `O=[N+]([O-])c1ccc(O)c([N+](=O)[O-])c1`, the call in [6] and in assay [7] was inactive. Moreover, the AC50 with SRD5A2 (gene 6716) was 64.9 µM (active).

Consider `N#CN=C(N)N`, for which the compound was classed as inactive (in assay [6]; in assay [7]; in the assay with SRD5A2 (gene 6716)).

On to `ClC(Cl)=C(Cl)C(Cl)=C(Cl)Cl`, for which, in [8], the result was inactive.

Take `O=C(O)C(F)(F)C(F)(F)C(F)(F)C(F)(F)C(F)(F)C(F)(F)C(F)(F)C(F)(F)C(F)(F)C(F)(F)F`: the AC50 was 51.3 µM (active) in the assay with IYD (gene 389434) and 1.98 µM (active) with TTR (gene 7276). Further, the call (in [6]; in assay [7]; with SRD5A2 (gene 6716)) was inactive.

In the case of `c1cc[c]([Hg][c]2ccccc2)cc1`, the outcome (in assay [6]; in assay [7]; with SRD5A2 (gene 6716)) was inactive.
